# In PubChem BioAssay (NCI):
# The panel holds about 79,000 compounds, 15% with a hit somewhere; the sample as a whole holds those more often. Unmarked numbers belong to inactive results. Calls of active or inactive are those of the source. Rule as the data show it: active = growth inhibition above about 70%; inactive = the rest.
# Key:
# [1] = NCI Yeast Anticancer Drug Screen. Data for the mlh1 strain (AID 171);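 also: 0% = growth of vehicle-treated control cultures of the same strain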; settings: S. cerevisiae mlh1 strain growth inhibition, hits give high values
# In short: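 Vehicle-normalised growth inhibition of a repair- or checkpoint-altered yeast strain following compound treatment.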
# [2] = NCI Yeast Anticancer Drug Screen. Data for the sgs1 strain (AID 173);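 also: 0% = growth of vehicle-only control cultures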; settings: S. cerevisiae sgs1 mutant, hits give high values
# In short: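 Screen format: yeast with repair or checkpoint alterations, compound exposure, growth read relative to vehicle.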
# [3] = NCI Yeast Anticancer Drug Screen. Data for the mlh1 rad18 strain (AID 175); settings: S. cerevisiae mlh1 rad18 strain growth inhibition, hits give high values
# In short: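 Vehicle-treated cultures served as the reference for growth inhibition in a yeast strain carrying DNA damage repair alterations exposed to each compound.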
# [4] = NCI Yeast Anticancer Drug Screen. Data for the rad18 strain (AID 177); settings: S. cerevisiae rad18 mutant growth inhibition, hits give high values
# In short: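 Test articles were incubated with altered yeast defective in DNA damage repair. Results are given as inhibition of growth versus vehicle.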
# [5] = NCI Yeast Anticancer Drug Screen. Data for the rad52 strain (AID 147);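 also: 0% = growth of vehicle-treated control cultures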; settings: S. cerevisiae rad52 mutant growth inhibition, hits give high values
# In short: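 Vehicle-treated cultures served as the reference for growth inhibition of compound-exposed yeast bearing a DNA repair mutation.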
# [6] = NCI Yeast Anticancer Drug Screen. Data for the rad50EPP+ strain (AID 151);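 also: 0% = growth of vehicle-treated control cultures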; settings: S. cerevisiae rad50 mutant strain, hits give high values
# In short: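 In this screen, rad50EPP+ yeast were exposed to compounds. Growth inhibition was scored against vehicle-treated controls.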
# [7] = NCI Yeast Anticancer Drug Screen. Data for the mgt1 strain (AID 153); settings: S. cerevisiae mgt1 mutant growth inhibition, hits give high values
# In short: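 mgt1 strain exposed; growth vs vehicle control recorded as inhibition.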
# [8] = NCI Yeast Anticancer Drug Screen. Data for the rad50 strain (AID 155);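 also: 0% = growth of vehicle-only cultures of the same strain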; settings: S. cerevisiae rad50 strain growth inhibition, hits give high values
# In short: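 Genetically altered yeast (DNA repair pathway); compound treatment; growth inhibition vs vehicle ctrl.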
# [9] = NCI Yeast Anticancer Drug Screen. Data for the mec2-1 strain (AID 157); settings: S. cerevisiae mec2-1 strain, hits give high values
# In short: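 Vehicle-treated cultures served as reference for growth inhibition of compound-exposed mec2-1 yeast.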
# [10] = NCI Yeast Anticancer Drug Screen. Data for the rad14 strain (AID 159);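 also: 0% = growth of vehicle-treated control cultures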; settings: S. cerevisiae rad14 strain growth inhibition, hits give high values
# In short: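 Test compounds were applied to a repair-deficient yeast strain. Its growth was then compared with that of cultures given vehicle alone, and inhibition was expressed relative to those controls.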
# [11] = NCI Yeast Anticancer Drug Screen. Data for the sgs1 mgt1 strain (AID 161);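 also: 0% = growth of cultures given vehicle only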; settings: S. cerevisiae sgs1 mgt1 strain, hits give high values
# In short: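 Read-out: growth inhibition vs vehicle controls. Cells: mutant yeast strain deficient in DNA damage repair.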
# [12] = NCI Yeast Anticancer Drug Screen. Data for the CLN2oe strain (AID 163);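 also: 0% = growth of vehicle-only control cultures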; settings: S. cerevisiae CLN2oe strain, hits give high values
# In short: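 Inhibition relative to vehicle-treated yeast is reported. Cells: strain with genetic alteration in cell-cycle control, grown with compound.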
# [13] = NCI Yeast Anticancer Drug Screen. Data for the cln2 rad14 strain (AID 165);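 also: 0% = growth equal to vehicle treated cultures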; settings: S. cerevisiae cln2 rad14 strain, hits give high values
# In short: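 Each compound was tested on cln2 rad14 yeast. Inhibition of growth was calculated against vehicle-exposed controls.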
# [14] = NCI Yeast Anticancer Drug Screen. Data for the bub3 strain (AID 167); settings: S. cerevisiae bub3 mutant strain, hits give high values
# In short: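 Yeast carrying a defined mutation is treated with each compound, and growth is compared with that of vehicle-exposed cells to give inhibition.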
# [15] = NCI Yeast Anticancer Drug Screen. Data for the wt2 strain (AID 169);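 also: 0% = growth of vehicle-treated yeast cultures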; settings: S. cerevisiae wt2 strain growth inhibition, hits give high values
# In short: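 Inhibition of yeast growth was determined after compound treatment, normalised to controls receiving only vehicle.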
# [16] = NCI Yeast Anticancer Drug Screen. Data for the wt1 strain (AID 149);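 also: 0% = growth of vehicle-treated wt1 cultures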; settings: S. cerevisiae wt1 strain (SPY 50644) growth inhibition, hits give high values
# In short: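 wt1 yeast, compound-treated; % growth inhibition vs vehicle control.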
# [17] = at 5.0 µM (retest, dose inferred, filed as 0.5)
# [18] = at 50.0 µM (retest, dose inferred, filed as 5.0)
compound,measurement,setting,value
Nc1nc(-c2ccccc2)c(-c2ccccc2)[se]1,growth inhibition,[1]; at 1.2 µM,0%
same,growth inhibition,[1]; at 3.7 µM,2%
same,growth inhibition,[1]; at 11.0 µM,0%
same,growth inhibition,[1]; at 33.0 µM,6%
same,growth inhibition,[1]; at 100.0 µM,17%
same,growth inhibition,[2]; at 1.2 µM,-18%
same,growth inhibition,[2]; at 3.7 µM,7%
same,growth inhibition,[2]; at 11.0 µM,11%
same,growth inhibition,[2]; at 33.0 µM,6%
same,growth inhibition,[2]; at 100.0 µM,32%
same,growth inhibition,[3]; [17],6%
same,growth inhibition,[3]; [18],10%
same,growth inhibition,[3]; at 50.0 µM,62.5%
same,growth inhibition,[4]; at 1.2 µM,5%
same,growth inhibition,[4]; at 3.7 µM,8%
same,growth inhibition,[4]; at 11.0 µM,6%
same,growth inhibition,[4]; at 33.0 µM,15%
same,growth inhibition,[4]; at 100.0 µM,51%
Nc1ccc(Cl)cc1C(=O)c1ccccc1,growth inhibition,[5]; at 1.2 µM,-15%
same,growth inhibition,[5]; at 3.7 µM,-16%
same,growth inhibition,[5]; at 11.0 µM,-15%
same,growth inhibition,[5]; at 33.0 µM,46%
same,growth inhibition,[5]; at 100.0 µM,97% (active)
same,growth inhibition,[6]; at 1.2 µM,-7%
same,growth inhibition,[6]; at 3.7 µM,-2%
same,growth inhibition,[6]; at 11.0 µM,4%
same,growth inhibition,[6]; at 33.0 µM,44%
same,growth inhibition,[6]; at 100.0 µM,90% (active)
same,growth inhibition,[7]; at 1.2 µM,-28%
same,growth inhibition,[7]; at 3.7 µM,-42%
same,growth inhibition,[7]; at 11.0 µM,-43%
same,growth inhibition,[7]; at 33.0 µM,3%
same,growth inhibition,[7]; at 100.0 µM,97% (active)
same,growth inhibition,[8]; at 1.2 µM,-17%
same,growth inhibition,[8]; at 3.7 µM,-19%
same,growth inhibition,[8]; [17],48%
same,growth inhibition,[8]; at 11.0 µM,-4%
same,growth inhibition,[8]; at 33.0 µM,57%
same,growth inhibition,[8]; [18],82% (active)
same,growth inhibition,[8]; at 50.0 µM,91% (active)
same,growth inhibition,[8]; at 100.0 µM,97% (active)
same,growth inhibition,[9]; at 1.2 µM,-38%
same,growth inhibition,[9]; at 3.7 µM,-33%
same,growth inhibition,[9]; [17],54%
same,growth inhibition,[9]; at 11.0 µM,-18%
same,growth inhibition,[9]; at 33.0 µM,0%
same,growth inhibition,[9]; [18],86% (active)
same,growth inhibition,[9]; at 50.0 µM,72.2% (active)
same,growth inhibition,[9]; at 100.0 µM,97% (active)
same,growth inhibition,[10]; at 1.2 µM,-25%
same,growth inhibition,[10]; at 3.7 µM,-23%
same,growth inhibition,[10]; at 11.0 µM,-15%
same,growth inhibition,[10]; at 33.0 µM,46%
same,growth inhibition,[10]; at 100.0 µM,97% (active)
same,growth inhibition,[11]; [17],-19%
same,growth inhibition,[11]; [18],98% (active)
same,growth inhibition,[11]; at 50.0 µM,90.7% (active)
same,growth inhibition,[12]; at 1.2 µM,5%
same,growth inhibition,[12]; at 3.7 µM,-5%
same,growth inhibition,[12]; at 11.0 µM,5%
same,growth inhibition,[12]; at 33.0 µM,20%
same,growth inhibition,[12]; at 100.0 µM,97% (active)
same,growth inhibition,[13]; [17],57%
same,growth inhibition,[13]; [18],96% (active)
same,growth inhibition,[13]; at 50.0 µM,71.4% (active)
same,growth inhibition,[14]; at 1.2 µM,-35%
same,growth inhibition,[14]; at 3.7 µM,-40%
same,growth inhibition,[14]; [17],-6%
same,growth inhibition,[14]; at 11.0 µM,-52%
same,growth inhibition,[14]; at 33.0 µM,-23%
same,growth inhibition,[14]; [18],96% (active)
same,growth inhibition,[14]; at 50.0 µM,88.1% (active)
same,growth inhibition,[14]; at 100.0 µM,96% (active)
same,growth inhibition,[15]; at 1.2 µM,-2%
same,growth inhibition,[15]; at 3.7 µM,-5%
same,growth inhibition,[15]; at 11.0 µM,-6%
same,growth inhibition,[15]; at 33.0 µM,21%
same,growth inhibition,[15]; at 100.0 µM,97% (active)
same,growth inhibition,[2]; at 1.2 µM,-7%
same,growth inhibition,[2]; at 3.7 µM,1%
same,growth inhibition,[2]; at 11.0 µM,7%
same,growth inhibition,[2]; at 33.0 µM,63%
same,growth inhibition,[2]; at 100.0 µM,98% (active)
same,growth inhibition,[3]; [17],39%
same,growth inhibition,[3]; [18],81% (active)
same,growth inhibition,[3]; at 50.0 µM,88.4% (active)
OC1(c2ccccc2)CC2CCC(C1)N2CCCC(O)(c1ccccc1)c1ccccc1 (centres undefined),growth inhibition,[16]; at 1.2 µM,1%
same,growth inhibition,[16]; at 3.7 µM,1%
same,growth inhibition,[16]; at 11.0 µM,2%
same,growth inhibition,[16]; at 33.0 µM,6%
same,growth inhibition,[16]; at 100.0 µM,24%
same,growth inhibition,[6]; at 1.2 µM,-5%
same,growth inhibition,[6]; at 3.7 µM,-3%
same,growth inhibition,[6]; at 11.0 µM,0%
same,growth inhibition,[6]; at 33.0 µM,2%
same,growth inhibition,[6]; at 100.0 µM,5%
same,growth inhibition,[8]; at 1.2 µM,-6%
same,growth inhibition,[8]; at 3.7 µM,-15%
same,growth inhibition,[8]; [17],-8%
same,growth inhibition,[8]; at 11.0 µM,-13%
same,growth inhibition,[8]; at 33.0 µM,21%
same,growth inhibition,[8]; [18],6%
same,growth inhibition,[8]; at 50.0 µM,33.2%
same,growth inhibition,[8]; at 100.0 µM,62%
same,growth inhibition,[9]; at 1.2 µM,0%
same,growth inhibition,[9]; at 3.7 µM,1%
same,growth inhibition,[9]; [17],-10%
same,growth inhibition,[9]; at 11.0 µM,4%
same,growth inhibition,[9]; at 33.0 µM,18%
same,growth inhibition,[9]; [18],10%
same,growth inhibition,[9]; at 50.0 µM,-2.2%
same,growth inhibition,[9]; at 100.0 µM,37%
same,growth inhibition,[10]; at 1.2 µM,4%
same,growth inhibition,[10]; at 3.7 µM,5%
same,growth inhibition,[10]; at 11.0 µM,15%
same,growth inhibition,[10]; at 33.0 µM,53%
same,growth inhibition,[10]; at 100.0 µM,96% (active)
same,growth inhibition,[11]; [17],-2%
same,growth inhibition,[11]; [18],44%
same,growth inhibition,[11]; at 50.0 µM,71.8% (active)
same,growth inhibition,[12]; at 1.2 µM,-4%
same,growth inhibition,[12]; at 3.7 µM,-5%
same,growth inhibition,[12]; at 11.0 µM,-2%
same,growth inhibition,[12]; at 33.0 µM,12%
same,growth inhibition,[12]; at 100.0 µM,49%
same,growth inhibition,[13]; [17],1%
same,growth inhibition,[13]; [18],52%
same,growth inhibition,[13]; at 50.0 µM,2.55%
same,growth inhibition,[14]; at 1.2 µM,0%
same,growth inhibition,[14]; at 3.7 µM,0%
same,growth inhibition,[14]; [17],8%
same,growth inhibition,[14]; at 11.0 µM,5%
same,growth inhibition,[14]; at 33.0 µM,30%
same,growth inhibition,[14]; [18],67%
same,growth inhibition,[14]; at 50.0 µM,53.7%
same,growth inhibition,[14]; at 100.0 µM,80% (active)
same,growth inhibition,[15]; at 1.2 µM,-1%
same,growth inhibition,[15]; at 3.7 µM,-1%
same,growth inhibition,[15]; at 11.0 µM,1%
same,growth inhibition,[15]; at 33.0 µM,17%
same,growth inhibition,[15]; at 100.0 µM,80% (active)
same,growth inhibition,[1]; at 1.2 µM,1%
same,growth inhibition,[1]; at 3.7 µM,1%
same,growth inhibition,[1]; at 11.0 µM,3%
same,growth inhibition,[1]; at 33.0 µM,23%
same,growth inhibition,[1]; at 100.0 µM,80% (active)
same,growth inhibition,[2]; at 1.2 µM,1%
same,growth inhibition,[2]; at 3.7 µM,3%
same,growth inhibition,[2]; at 11.0 µM,3%
same,growth inhibition,[2]; at 33.0 µM,38%
same,growth inhibition,[2]; at 100.0 µM,89% (active)
same,growth inhibition,[3]; [17],-7%
same,growth inhibition,[3]; [18],26%
same,growth inhibition,[3]; at 50.0 µM,53.5%
same,growth inhibition,[4]; at 1.2 µM,0%
same,growth inhibition,[4]; at 3.7 µM,-1%
same,growth inhibition,[4]; at 11.0 µM,4%
same,growth inhibition,[4]; at 33.0 µM,28%
same,growth inhibition,[4]; at 100.0 µM,57%
